# According to PubChem BioAssay (NCI):
# About 83,000 compounds went through this panel and 20% of them were active in at least one assay; those are over-represented in the sample as a whole.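 Interpretation: 100, growth as untreated; towards 0, rising growth inhibition; 0, no net growth; 0 to -100, cell death. Compounds scoring below 10 were considered active.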 Active and inactive are the calls of the source.
# Test system: HL-60(TB) leukemia
# Assay: NCI-60 one-dose screen, 48 h (100 = growth as untreated, 0 = no growth, -100 = all killed)
# Conditions: 10 µM unless noted
row,SMILES,growth
1,COc1cc(OC)c(/C=C/c2ccc3ccccc3[n+]2C)c(OC)c1,-29.5% (active)
2,CCOc1ccc(N2C(N)=NC(N)=NC2(C)C)cc1,16.4% (inactive)
3,O=C(O)C(CCc1ccccc1)NCc1ccccc1 (stereo not given),110% (inactive)
4,CC1Cc2c(Cl)ncnc2N(C)c2ccccc21 (stereo not given),11.8% (inactive)
5,COc1ccc(CCNC2=CC(=O)CCC2)cc1OC,69.4% (inactive)
6,Clc1ccc(Nc2nc(Nc3ccccc3)nc(Nc3ccc(-c4cc(-c5ccc(Cl)cc5)on4)cc3)n2)cc1,55.3% (inactive)
7,CC1=C(SCCC(=O)OC(C[Se]C2=C(C)C(=O)c3ccccc3C2=O)C(=O)NC(C)(C)C)C(=O)c2ccccc2C1=O (stereo not given),8.81% (active)
8,CCOC(=O)c1ccc2c(c1)c1c(C)c3cnccc3c(C)c1n2C,-18.8% (active)
9,CCOC(=O)c1sc2nc(-c3cccc(OC)c3)nc(N3CCOCC3)c2c1C,101% (inactive)
10,CCCc1cn(CC(=O)Nc2nc3ccccc3s2)nn1,101% (inactive)
11,CCCCC(=O)c1ccc(OC)cc1,92.6% (inactive)
12,CCOC(=O)c1c(C)nc2c(c1N)C(=O)C(=O)N2CCc1ccc(OC)c(OC)c1,65.6% (inactive)
13,CCOC(=O)CCN(CC(C)C)C(=S)Nc1ccccc1,97.2% (inactive)
14,ClC1=C(Cl)C(Cl)=C(Cl)C1=Cc1ccc(Cl)cc1,-4.27% (active)
15,C=C(c1ccc(N(C)C)cc1)c1ccc(N(C)C)cc1,-6.12% (active)
16,O=[N+]([O-])c1ccc(-c2nc(-c3ccccc3)c(-c3ccccc3)n2-c2ccccc2)cc1,-16.4% (active)
17,CCc1ccc(Nc2cc(C)c3ccc(O)cc3n2)cc1,33.9% (inactive)
18,NC(N)=N/N=C/c1ccc(Br)cc1,-0.0458% (active)
19,CCc1nc2ccc(Cc3ccc(C(=O)NO)cc3)cc2c(=O)n1CCc1ccccc1,-20.3% (active)
20,COc1ccc(-c2cc(/C=C3\C(=O)Nc4cc(Cl)ccc43)[nH]n2)cc1,-11.7% (active)

row,SMILES,growth
1,O=[N+]([O-])c1ccc(-c2nc(N(CCO)CCO)c3ccccc3n2)o1,-11.1% (active)
2,c1ccc(Cn2cc3c(c2)-c2nc(Nc4ccccc4)ncc2CC3)cc1,79.4% [100 µM] (inactive)
3,NC(=O)NCCO,109% (inactive)
4,CCOC(=O)c1cn2ncnc(Oc3ccc(NC(=O)NCCN4CCN(C)CC4)c(Cl)c3)c2c1C,96.9% (inactive)
5,CCCCCCCCCCNC(=O)CI,19.3% (inactive)
6,CC(=O)c1cc(Cl)ccc1O,103% (inactive)
7,N#Cc1nc2c(S(=O)(=O)c3ccccc3)c(N)n(Cc3cccnc3)c2nc1C#N,53% (inactive)
8,CCCCNCCCCCNc1cc(OC)cc2cccnc12,67.5% (inactive)
9,COc1ccc(S(=O)(=O)n2cc(C3OC(c4cc(OC)c(OC)c(OC)c4)=NN3C(C)=O)c3ccccc32)cc1OC (stereo not given),111% (inactive)
10,C=CCN1C(=O)/C(=c2\sc3n(c2=O)NC2C(N=3)N(CC)C(=O)N2CC)c2ccccc21 (stereo not given),-12.6% (active)
11,COc1ccc2[nH]c(-c3ccc(Cl)cc3)cc(=O)c2c1,75.7% (inactive)
12,O=C(CN1C(=O)c2ccccc2S1(=O)=O)Nc1nc(-c2cc3ccccc3oc2=O)cs1,101% (inactive)
13,COc1ccc(C/C(C)=C(\c2ccc(OCCN3CCCCCC3)cc2)c2ccc(OC(=O)C3CCCCC3)cc2)cc1,17.1% (inactive)
14,COc1ccc(-c2csc(NC(=O)CSc3nc(C)c(-c4ccccc4)n3Nc3ccccc3)n2)cc1,50.3% (inactive)
15,Nc1ccccc1SC1CC(=O)N(c2ccc(Cl)c(Cl)c2)C1=O (stereo not given),139% (inactive)
16,NS(=O)(=O)c1ccc(CCN2C(=O)c3cc(Cl)c(Cl)cc3C2=O)cc1,86.5% (inactive)
17,CCCN(CCC)CC(O)COc1ccccc1C(=O)Nc1ccccc1 (stereo not given),17.3% (inactive)
18,O=C1OC2(c3ccccc31)c1ccccc1-c1ccccc12,69.6% (inactive)
19,CCOC(=O)c1ccc(N(C=O)CCC(=O)CCl)cc1,-28.6% (active)
20,COc1cc2c(cc1[N+](=O)[O-])-c1ccc([N+](=O)[O-])cc1/C2=N/NC(N)=S,88.3% (inactive)
